37 compounds from PubChem BioAssay (NCATS) can be followed below.

Test [1] has as its system Zika virus NS2B-NS3 protease (unlinked complex). In words: Primary screen GU Rhodamine qHTS for Zika virus inhibitors: Unlinked NS2B-NS3 protease assay (AID 1347159). Also: nearly all actives have a fitted effect of over 60% in size. The following applies: Recombinant ZIKV NS2B-NS3 protease, Rhodamine110 substrate fluorescence; series mostly up to 107 µM. The method, boiled down:
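Buffer 10 mM Tris-HCl pH 8.0, 0.01% Tween 20. Unlinked protease 25 nM; compound preincubation 15 min, RT, protected from light. Substrate Rhod110, 1.5 microM; ~15% conversion in 15 min.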
(In general: qHTS replaces the single test concentration by a dilution series.)

For test [2], the system named is Zika virus NS2B-NS3 protease (linked construct). Put plainly: Primary screen NINDS Rhodamine qHTS for Zika virus inhibitors (AID 1347160). Also: nearly all actives have a fitted effect of over 55% in size. Particulars: purified NS2B-NS3 protease, Rhodamine110 substrate fluorescence; series mostly up to 57.1 µM. An outline of the steps:
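Aprotinin served as in-plate control. Conditions: 25 nM linked NS2B-NS3, pH 8.0 Tris buffer, titrated compounds, 15 min preincubation and 15 min reaction with 1.5 microM Rhod110 substrate at room temperature.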

SMILES strings stand for the structures. Inconclusive results are not listed. Values without a mark were called inactive. Calls of active or inactive are those of the source. Calls follow the shape of the dose curve; as a rule, active = well fitted inhibition curve with a large enough effect; inconclusive = small, poorly fitted or top-dose-only effect; inactive = no such curve, though single readings can be large or run the other way.
% is scaled to controls: 0 for no effect and ±100 for the full control effect; potency is read from the fitted curve at half-maximal effect.

On to `O=C(c1ccc(F)cc1)N1CCCC(c2nc(-c3ccc(F)cc3)no2)C1` (centres undefined), for which the Potency entry in test [1] and in test [2] was “inactive” throughout.
With `COc1cc(N2CCOCC2)ccc1NC(=O)c1csc(-c2cccnc2)n1`, the Potency entry in test [1] and in test [2] was “inactive” in each case.
As to `C=C[C@@]1(C)C=C2C(=O)C(O)=C3[C@](C)(C(=O)O)CC[C@@H]4C[C@]34[C@]2(O)C(=O)C1`, the Potency result in test [1] and in test [2] was “inactive” in each case.
With `COC(=O)c1sccc1S(=O)(=O)Nc1ccc(Nc2ccccc2)cc1OC`, the Potency result in test [1] and in test [2] was “inactive” throughout.
`CC1(C)CCC2(C(=O)OC3OC(COC4OC(CO)C(O)C(O)C4O)C(O)C(O)C3O)CCC3(C)C(=CCC4C5(C)CCC(OC6OCC(O)C(O)C6O)C(C)(C)C5CCC43C)C2C1O` (centres undefined): the Potency result in test [1] and in test [2] was “inactive” each time.
`O=C(CNC(=O)c1cccc(C(F)(F)F)c1)N[C@@H]1CCN(Cc2ccc(Cl)cc2)C1`: the Potency result in test [1] and in test [2] was “inactive” each time.
As for `CCOc1ccc(-n2c(C(C)N(Cc3cccnc3)C(=O)Cc3ccc(F)c(C(F)(F)F)c3)nc3ncccc3c2=O)cc1` (centres undefined), the Potency result in test [1] and in test [2] was “inactive” throughout.
In the case of `COc1cc2ncnc(Nc3ccc(O)c(Br)c3)c2cc1OC`, the Potency entry in test [1] and in test [2] was “inactive” in each case.
On to `Clc1ccc(Cn2c(Cc3ccccc3)nc3ccccc32)cc1`, for which the Potency entry in test [1] and in test [2] was “inactive” throughout.
In the case of `Cc1cc(F)c(C(=O)Nc2cccc(-c3nncn3C(C)C)n2)cc1-n1cnc(C2CC2)c1`, the Potency entry in test [1] and in test [2] was “inactive” throughout.
As for `C=C1C(=O)O[C@@H]2C3C(=C(C)[C@@H](O)[C@@H](OC(=O)/C(=C/C)COC(C)=O)[C@@H]12)C(=O)[C@H]1O[C@@]31C` (some centres undefined), the Potency result in test [1] and in test [2] was “inactive” each time.
Consider `COCCCNC(=O)c1ccc(Cn2c(=O)c3ccccc3n(Cc3ccc(C(C)C)cc3)c2=O)cc1`, for which the Potency entry in test [1] and in test [2] was “inactive” each time.
For `COc1cccc(OCCCN)c1-c1cc(Nc2cnc(C#N)cn2)n[nH]1`, the Potency result in test [1] and in test [2] was “inactive” in each case.
Turning to `CC(C)=CCCC1(C)/C=C/C(OC(=O)C=C(C)C)C(C)(O)/C=C/C(=O)/C(CO)=C\C1` (centres undefined), the Potency entry in test [1] and in test [2] was “inactive” throughout.
On to `Cc1cc(Nc2nc(-c3ccccc3)nc3ccccc23)n[nH]1`, for which the Potency entry in test [1] and in test [2] was “inactive” throughout.
As for `CCOc1nc(NC(=O)Cc2cc(OC)ccc2OC)cc(N)c1C#N`, the Potency entry in test [1] and in test [2] was “inactive” in each case.
On to `Cc1ccc(NC(=O)N2CCN(c3nc(N)nc4sc(-c5cccnc5)nc34)CC2)cc1`, for which the Potency entry in test [1] and in test [2] was “inactive” in each case.
As to `COc1nc2ccc(Br)cc2cc1[C@@H](c1ccccc1)[C@@](O)(CCN(C)C)c1cccc2ccccc12`, the Potency entry in test [1] and in test [2] was “inactive” in each case.
Turning to `Cn1ncnc1[C@@H]1c2n[nH]c(=O)c3cc(F)cc(c23)N[C@H]1c1ccc(F)cc1`, the Potency result in test [1] and in test [2] was “inactive” throughout.
Turning to `COc1ccc(C2(CNC(=O)c3ccc(NC(=O)c4ccco4)cc3)CCOCC2)cc1`, the Potency result in test [1] and in test [2] was “inactive” in each case.
As to `CC1(C(=O)Nc2ccc(F)nc2)CCCN1c1nc(Nc2cc(C3CC3)[nH]n2)c2cccn2n1` (centres undefined), the Potency result in test [1] and in test [2] was “inactive” in each case.
As to `CC(C)Oc1ccc(-c2cnc3c(-c4ccnc5ccccc45)cnn3c2)cc1`, the Potency entry in test [1] and in test [2] was “inactive” in each case.
On to `COc1ccc(S(=O)(=O)n2cnc3cc(C)c(C)cc32)cc1`, for which the Potency result in test [1] and in test [2] was “inactive” each time.
Consider `C=C1CO[C@@]2(O[C@H]3CC4C5CC=C6C[C@@H](O)C[C@@H](O[C@@H]7OC[C@H](O)[C@H](O[C@@H]8OC[C@@H](O)[C@H](O)[C@H]8O)[C@H]7O[C@@H]7O[C@@H](C)[C@H](OC(C)=O)[C@@H](OC(C)=O)[C@H]7OC(C)=O)[C@]6(C)C5CC[C@]4(C)[C@@H]3[C@@H]2C)[C@@H](O)[C@H]1OC1OC(C)C(O)C(O)C1O` (some centres undefined), for which the activity change, negative = inhibition in test [1] is -10.8% [at 19.1 µM]; in test [2], 5.43% [at 10.7 µM].
Take `CC(C)(C)[C@H](NC(=O)c1ccc(N)c(Cl)c1)C(=O)N1CCC[C@H]1C(=O)N[C@H](C#N)CC(=O)O`: the Potency result in test [1] and in test [2] was “inactive” in each case.
As to `CC(C)(O)C(=O)N1CCN(c2ccc(C(F)(F)F)c(C3=C(c4c[nH]c5ccccc45)C(=O)NC3=O)c2)CC1`, the Potency entry in test [1] and in test [2] was “inactive” in each case.
Turning to `COc1cc(CN(CCN)C(=O)c2cccs2)ccc1OCc1ccccc1`, the Potency entry in test [1] and in test [2] was “inactive” each time.
As to `Nc1nc2c(cnn2CCCc2ccc(O)cc2)c2nc(-c3ccco3)nn12`, the Potency result in test [1] and in test [2] was “inactive” throughout.
Turning to `Nc1nc(OCc2cc(Br)cs2)c2[nH]cnc2n1`, the Potency result in test [1] and in test [2] was “inactive” each time.
Regarding `CC1OC2OC(=O)C3(C)CC4C5(CO5)C5=CC(=O)OC(C)(C)C5=CC(=O)C4(C)C(C1=O)C23` (centres undefined), the Potency in test [1] was 15.8 µM (active); in test [2], 12.6 µM (active).
As to `N#Cc1cc(CN2CCC(Nc3ncnc4sc(Cl)cc34)CC2)ccc1F`, the Potency entry in test [1] and in test [2] was “inactive” each time.
`C=C(C)C(=O)O[C@H]1C[C@@](C)(O)C2(O)CCC(C)(/C=C3/OC(=O)C(COC)=C31)O2` (some centres undefined): the Potency entry in test [1] and in test [2] was “inactive” in each case.
Consider `O=C(C1CCCCC1)N(CCN1CCN(c2ccccc2O)CC1)c1ccccn1`, for which the Potency entry in test [1] and in test [2] was “inactive” in each case.
Take `COc1cc(C(=O)NCC2(N(C)C)CCCC2)cc(OC)c1OCc1ccccc1`: the Potency result in test [1] and in test [2] was “inactive” throughout.
In the case of `CCn1c(-c2nonc2N)nc2c(C#CC(C)(C)O)ncc(OCC3CCCNC3)c21` (centres undefined), the Potency entry in test [1] and in test [2] was “inactive” throughout.
In the case of `CC(=O)OC1C(O)CC2(C)C(CCC3(C)C2CC=C2C4C5(CCC(CO[C@@H]6O[C@H](CO)[C@@H](O)[C@H](O)[C@H]6O)(OC5=O)C4(C)O)C(O)CC23C)C1(C)C` (some centres undefined), the Potency result in test [1] and in test [2] was “inactive” each time.
For `O=C(Nc1nc2cc(C(F)(F)F)cc(NC3CC3)n2n1)c1cccnc1`, the Potency entry in test [1] and in test [2] was “inactive” in each case.
